Structures are written as SMILES. Values joined by “and” are separate entries in the source; they are usually repeats but may differ in a detail not shown here. Equal entries are not always repeated. Inconclusive results are not listed. Entries that show only a call come without a potency. Active and inactive are the calls of the source. The call rests on the fitted dose curve; in most records, active means well fitted cell-killing curve with a large enough effect; inconclusive means small, poorly fitted or top-dose-only effect; inactive means flat fitted curve, though single readings scatter.
Potency means the concentration at half of the fitted maximal effect.

The experiment in a line: Cellular viability qHTS for adrenocortical cancer (ACC) cell line NCI-H295R (AID 1963990). Further: nearly all actives have a fitted effect of over 60% in size. The conditions noted are these: CellTiter-Glo ATP luminescence, 48 h; series mostly up to 46.1 µM. In a few lines: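 Luminescent ATP read-out (CellTiter-Glo, 20 min RT) after 48 h drug exposure of NCI-H295R cells; a titration up to 46 uM final. Data normalized to doxorubicin (100% inhibition) and DMSO (0%); 4-parameter fit gives IC50, max response.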
With `CC(=O)OCC(=O)[C@@]1(O)CC[C@H]2[C@@H]3CCC4=CC(=O)CC[C@]4(C)[C@H]3C(=O)C[C@@]21C`, the Potency entry was “inactive”.
To `O=c1[nH]c2ccccc2c(=O)n1CCCl` belongs “inactive”; to `CNC(=O)[C@H](Cc1c[nH]c2ccccc12)NC(=O)[C@@H](CC(=O)NO)CC(C)C`, “inactive”.
To `COc1cc(C(=O)N2CCCCCCC2)cc(OC)c1OC` belongs “inactive”.
To `O=C(O)C(S)C(S)C(=O)O` (stereo not given) belongs “inactive”; to `COc1ccccc1OCC(O)CO` (stereo not given), “inactive”.
As to `CN(C)Cc1ccc(S(=O)(=O)n2ccc(/C=C/C(=O)NO)c2)cc1`, the Potency was 3.16 µM (active).
To `CNC1(C)C2CCC(C2)C1(C)C` (stereo not given) belongs “inactive”; to `CCc1cc(C(N)=O)ccc1-n1nc(C(C)C)c2c(-n3cnc(-c4cnn(C)c4)c3)ccnc21`, 7.94 µM (active).
To `CC(=O)Nc1ccc(OCCOCCOc2ccc(NC(C)=O)cc2)cc1` belongs “inactive”; to `C[C@@H](OC[C@@]1(c2ccccc2)CC[C@]2(CCC(=O)N2)CN1)c1cc(C(F)(F)F)cc(C(F)(F)F)c1`, 25.1 µM (active).
In the case of `CCN(Cc1ccncc1)C(=O)C(CO)c1ccccc1` (stereo not given), the Potency entry is “inactive”.
For the molecule `CCN(CC)CCc1nc(-c2ccccc2)no1`, the Potency result was “inactive”.
As for `C[C@@H]1CC(=O)Nc2cccc(-c3cnn(C(C)(C)C)c3)c2N1`, the entry is “inactive”; as for `C[C@@H](O)[C@@H](C)Oc1nc(Nc2ccc(S(=N)(=O)C3CC3)cc2)ncc1C(F)(F)F` (stereo not given in full), “inactive”; as for `CN(C)C[C@@H]1CCn2cc(c3ccccc32)C2=C(C(=O)NC2=O)c2cn(c3ccccc23)CCO1`, 31.6 µM (active).
As for `O=C(O)CCC(=O)Nc1ccc(S(=O)(=O)Nc2nccs2)cc1`, the entry is “inactive”; as for `O=C(CCCCCCC(=O)N/N=C/c1ccc(N(c2ccccc2)c2ccccc2)cc1)NO`, 0.631 µM (active); as for `CCOC(=O)CCNc1cc(N2CCc3ccccc3CC2)nc(-c2ccccn2)n1`, 8.91 µM (active).
To `CCC1=C[C@@H]2CN(C1)Cc1c([nH]c3ccccc13)[C@@](C(=O)OC)(c1cc3c(cc1OC)N(C)[C@H]1[C@@](O)(C(=O)OC)[C@H](OC(C)=O)[C@]4(CC)C=CCN5CC[C@]31[C@@H]54)C2` belongs 20.6 nM (active) and 2.54 µM (active).
